# Reference: PubChem BioAssay AID1159580 (chemical genetic matrix, 2015)
# The whole screen tested about 5,500 compounds, of which about 2,000 (36%) were called active. Another 18% or so got no clear call; they are omitted. Some of the results follow. A number with no mark means an inactive call. Rule as the data show it: active = normalized growth mostly below about 0.91 (no sharp cut-off); inconclusive = no clear call, values can overlap the other calls; inactive = mostly above about 0.92.
# Assay: chemical genetic growth profiling, strain panel (AID 1159580);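 also: tested at 20 µM; growth read once vehicle control cultures reached saturation at 30 °C; 1 = growth at the plate median or of vehicle wells; lower values mean less growth of the strain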
# Conditions: S. cerevisiae deletion strains, growth OD
compound,measurement,setting,value
O=C(Nc1ccc(Cl)cc1)OCCSc1nc2ccccc2s1,normalized growth,"locus YAR019C, strain CDC15, active compounds read low",0.987
same,normalized growth,"locus YBL105C, strain PKC1, active compounds read low",0.973
same,normalized growth,"locus YBR135W, strain CKS1, active compounds read low",0.979
same,normalized growth,"locus YBR136W, strain MEC1, active compounds read low",0.976
same,normalized growth,"locus YBR160W, strain CDC28, active compounds read low",0.979
same,normalized growth,"locus YDL017W, strain CDC7, active compounds read low",0.983
same,normalized growth,"locus YDL028C, strain MPS1, active compounds read low",0.982
same,normalized growth,"locus YDL101C, strain DUN1, active compounds read low",0.985
same,normalized growth,"locus YDL108W, strain KIN28, active compounds read low",0.978
same,normalized growth,"locus YDL132W, strain cdc53, active compounds read low",0.979
same,normalized growth,"locus YDL214C, strain PRR2, active compounds read low",0.883
same,normalized growth,"locus YDR052C, strain DBF4, active compounds read low",0.994
same,normalized growth,"locus YDR054C, strain cdc34, active compounds read low",0.973
same,normalized growth,"locus YDR226W, strain ADK1, active compounds read low",0.987
same,normalized growth,"locus YDR477W, strain SNF1, active compounds read low",0.959
same,normalized growth,"locus YER123W, strain YCK3, active compounds read low",0.887
same,normalized growth,"locus YER133W, strain GLC7, active compounds read low",0.93
same,normalized growth,"locus YFL009W, strain cdc4, active compounds read low",0.981
same,normalized growth,"locus YFL029C, strain CAK1, active compounds read low",0.975
same,normalized growth,"locus YFR003C, strain YPI1, active compounds read low",0.977
same,normalized growth,"locus YFR019W, strain FAB1, active compounds read low",0.848
same,normalized growth,"locus YFR028C, strain CDC14, active compounds read low",0.975
same,normalized growth,"locus YGR040W, strain KSS1, active compounds read low",0.929
same,normalized growth,"locus YGR052W, strain FMP48, active compounds read low",0.911
same,normalized growth,"locus YGR092W, strain DBF2, active compounds read low",0.928
same,normalized growth,"locus YHR030C, strain SLT2, active compounds read low",0.757 (active)
same,normalized growth,"locus YHR079C, strain IRE1, active compounds read low",0.902
same,normalized growth,"locus YHR082C, strain KSP1, active compounds read low",0.86
same,normalized growth,"locus YHR205W, strain SCH9, active compounds read low",0.695
same,normalized growth,"locus YIL147C, strain SLN1, active compounds read low",0.988
same,normalized growth,"locus YJL095W, strain BCK1, active compounds read low",0.845
same,normalized growth,"locus YJL128C, strain PBS2, active compounds read low",0.944
same,normalized growth,"locus YJL157C, strain FAR1, active compounds read low",0.894
same,normalized growth,"locus YJR016C, strain ILV3, active compounds read low",0.985
same,normalized growth,"locus YJR066W, strain TOR1 (second series), active compounds read low",0.811
same,normalized growth,"locus YJR066W, strain TOR1, active compounds read low",0.833
same,normalized growth,"locus YKL048C, strain ELM1, active compounds read low",1.01
same,normalized growth,"locus YKL067W, strain YNK1, active compounds read low",0.901
same,normalized growth,"locus YKL101W, strain HSL1, active compounds read low",0.952
same,normalized growth,"locus YKL193C, strain SDS22, active compounds read low",0.983
same,normalized growth,"locus YKL203C, strain TOR2, active compounds read low",0.987
same,normalized growth,"locus YLR113W, strain HOG1, active compounds read low",0.859 (active)
same,normalized growth,"locus YLR133W, strain CKI1, active compounds read low",0.93
same,normalized growth,"locus YLR403W, strain SFP1, active compounds read low",0.899
same,normalized growth,"locus YML070W, strain DAK1, active compounds read low",0.894
same,normalized growth,"locus YMR001C, strain CDC5, active compounds read low",0.976
same,normalized growth,"locus YMR205C, strain PFK2 (second series), active compounds read low",0.95
same,normalized growth,"locus YMR277W, strain FCP1, active compounds read low",0.979
same,normalized growth,"locus YNL006W, strain LST8, active compounds read low",0.991
same,normalized growth,"locus YNL020C, strain ARK1, active compounds read low",0.929
same,normalized growth,"locus YNL161W, strain CBK1, active compounds read low",0.985
same,normalized growth,"locus YNL183C, strain NPR1, active compounds read low",0.846
same,normalized growth,"locus YNL207W, strain RIO2, active compounds read low",0.983
same,normalized growth,"locus YNL222W, strain SSU72, active compounds read low",0.976
same,normalized growth,"locus YNL307C, strain MCK1 (second series), active compounds read low",0.909
same,normalized growth,"locus YOL078W, strain AVO1, active compounds read low",0.977
same,normalized growth,"locus YOL136C, strain PFK27, active compounds read low",0.902
same,normalized growth,"locus YOR061W, strain CKA2, active compounds read low",0.928
same,normalized growth,"locus YOR119C, strain RIO1, active compounds read low",0.984
same,normalized growth,"locus YOR231W, strain MKK1, active compounds read low",0.931
same,normalized growth,"locus YOR329C, strain SCD5, active compounds read low",0.987
same,normalized growth,"locus YPL031C, strain PHO85, active compounds read low",0.955
same,normalized growth,"locus YPL153C, strain RAD53, active compounds read low",0.95
same,normalized growth,"locus YPL204W, strain HRR25, active compounds read low",0.922
same,normalized growth,"locus YPL209C, strain IPL1, active compounds read low",0.982
same,normalized growth,"locus YPR025C, strain CCL1, active compounds read low",0.977
same,normalized growth,"locus YPR106W, strain ISR1, active compounds read low",0.984
same,normalized growth,"locus YPR111W, strain DBF20, active compounds read low",0.972
same,normalized growth,"strain NNK1, active compounds read low",0.988
same,normalized growth,"strain TSCII, active compounds read low",0.979
